Measurements: PubChem BioAssay (NCI)
The panel holds about 83,000 compounds, 20% with a hit somewhere; the sample as a whole holds those more often.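 Testing used 96-well plates and a 48-hour single-concentration exposure. Example: -40 means 40% of the starting cells died.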 A number with no mark means an inactive call. Activity calls are given as the source filed them. Rule for the calls: active = growth percent below 10; inactive = the rest.

Legend:
Assay in all cases: NCI-60 one-dose screen, 48 h (100 = growth as untreated, 0 = no growth, -100 = all killed)
Settings in all cases: 10 µM unless noted
[1] = system: T-47D breast
[2] = system: BT-549 breast
[3] = system: MDA-MB-435 melanoma
[4] = system: SW-620 colon
[5] = system: MCF7 breast
[6] = system: HCC-2998 colon
[7] = system: KM12 colon
[8] = system: HCT-116 colon

SMILES | growth [1] | growth [2] | growth [3] | growth [4] | growth [5] | growth [6] | growth [7] | growth [8]
COc1cc2cc3cc4cc(OC)c(OC)cc4c(C)[n+]3cc2cc1OC (tested in a mixture with another compound) | 91.7% | 85.5% | 71% | 83.2% | 67.6% | 102% | 80.4% | –
CCCCCCNC(=O)Oc1ccc(/C(=C(/C)Cc2ccc(OC)cc2)c2ccc(OCCN(C)C)cc2)cc1 | 25.8% | 88.1% | 67.8% | 35.4% | 20.4% | 52.4% | 56.3% | –
O=C(CN1C(=O)NC(c2ccccc2)(c2ccccc2)C1=O)c1ccc(N2CCCC2)cc1 | 81.2% | 66.4% | -4.2% (active) | 70.2% | 49.8% | 101% | 65.8% | –
NNC(=O)CNc1ccc2ccccc2c1 | 108% | 93.4% | 111% | 99.8% | 102% | 140% | 97.2% | –
O=C(Cc1ccccc1[N+](=O)[O-])c1ccc2c(c1)OCO2 | 94.4% | 92.1% | 102% | 99% | 96.5% | 116% | 107% | –
NC(N)=N/N=C/c1cccc(Br)c1 | 86.8% | 87% | 105% | 102% | 90.5% | 101% | 107% | –
Clc1ccc(I)c2ccccc12 | 96.8% | 94.6% | 108% | 107% | 95.8% | 107% | 110% | –
Nc1nc2c(c3cnccc13)C(c1cccc(Br)c1)Cc1cnccc1-2 (centres undefined) | 43.9% | -15.6% (active) | -37.2% (active) | 25.9% | 11.5% | 34.8% | 13.2% | –
CCCCCCNC(=O)Oc1ccc(/C(=C(/C)Cc2ccc(OC)cc2)c2ccc(OCCN3CCCCC3)cc2)cc1 | 42% | 92.5% | 91.5% | 84.6% | 30.6% | 94.9% | 85.6% | –
N#Cc1ccc(NC2c3ccccc3CC2O)cc1 (centres undefined) | 103% | 99.2% | 117% | – | 95.8% | 105% | 112% | 101%
CCCCCCCCCCCCCCCCNC(=S)N/N=C/c1ccc(OC)cc1 | 103% | 104% | 107% | 107% | 102% | 113% | 97.9% | –
c1ccc(Nc2ccccn2)cc1 | 101% | 98.8% | 112% | 110% | – | 114% | 104% | 103%
CCCCCCCCCC[N+](C)(C)N | 96.7% | 84.2% | 91.9% | 102% | 98% | 98.5% | 99.8% | –
N#CCCCCCCCCCCC#N | 96.2% | 102% | 91.9% | – | 104% | 95% | 111% | 105%
CCCCN(CCCC)CCCNc1c2c(nc3ccc(Cl)cc13)CCCC2 | 95.7% | 108% | 103% | 82.3% | 89.6% | 82.8% | 99.7% | –
N#CC1=C(N2CCOCC2)NC2c3ccccc3Sc3ccccc3N2C1=N (centres undefined) | 85.8% | 97.2% | 107% | – | 98.4% | 104% | 110% | 97.2%
O=C(O)c1occ(Cl)c1Cl | 103% | 130% | 98.5% | 104% | 111% | 104% | 110% | –
CN1C(=O)C(=Cc2coc3ccc(Br)cc3c2=O)C(=O)N(C)C1=O | 101% | 106% | 109% | – | 88.3% | 98.5% | 114% | 95.2%

SMILES | growth [1] | growth [2] | growth [3] | growth [4] | growth [5] | growth [6] | growth [7] | growth [8]
CCCCCCCCCc1cc[n+](CC(=O)c2ccc([N+](=O)[O-])cc2)cc1 | 22.2% | 15.2% | -20.8% (active) | – | -41.3% (active) | -76.3% (active) | -31.5% (active) | -34.5% (active)
COc1cc(NC(C)CCCN)c2nccc(C)c2c1OC (centres undefined) | 66.7% | 98.2% | 106% | 83.5% | 10.2% | 96.7% | 101% | –
CCOC(=O)NC1=NCC(C)(C)S1 | 93.8% | 106% | 100% | 103% | 100% | 98.3% | 101% | –
O=C(Oc1ccccc1)c1ccccc1Cl | 100% | 96.8% | 103% | 104% | 102% | 108% | 98.9% | –
CCCCCCCCC/C(=N\NC(=O)c1ccncc1)c1ccc(O)c(O)c1O | 33.7% | 38.8% | 53% | 43.1% | 21.4% | 33.3% | 22.4% | –
Cc1ccc(C(=O)NN)cc1 | 109% | 98.8% | 109% | – | 99.7% | 99.5% | – | 100%
CCCCCCNc1nc(N2CCOCC2)c2[nH]c(NCCCCCC)nc2n1 | -70.4% (active) | -81.4% (active) | -58.6% (active) | – | -88.4% (active) | -100% (active) | -89.9% (active) | -100% (active)
CC(=O)Nc1nc(C)c(C(=O)N/N=C/c2cccs2)s1 | 67.8% | 120% | 111% | 94.2% | 75.7% | 114% | 116% | –
CCOP1(=O)CC(C)=C(Cl)C(P(=O)(O)O)C1 (centres undefined) | 98.6% | 97.4% | 107% | 110% | 109% | 94.4% | 105% | –
COc1ccc(NC(=O)/C=C(C)/C=C/C=C(C)/C=C/C2=C(C)CCCC2(C)C)cc1 | 17.8% | 96.2% | 95.7% | 69.3% | 73.7% | 97.9% | 88.9% | –
Oc1ccc2ccccc2c1/C=N\Nc1ccccn1 | 7.06% (active) | 22.2% | 25.1% | – | 2.43% (active) | 21% | 29.7% | 1.72% (active)
COc1cc(/C=C/C(=O)c2ccc(F)cc2)ccc1OCCCCOc1cc2c(cc1OC)C(=O)N1CCCC1C=N2 (centres undefined) | 1.74% (active) | -49.9% (active) | -71% (active) | -59% (active) | -19.5% (active) | -87.5% (active) | -64.1% (active) | –
CCN(CCO)CCNc1ccc(C)c2sc3cc(OC)ccc3c(=O)c12 | 90.1% | 88.7% | 86.2% | 38.4% | 52.6% | 64.5% | 69.2% | –
CCOC(=O)CNS(=O)(=O)CC(=O)c1ccccc1 | 91.9% | 86.4% | 99.7% | 110% | – | 92.2% | 108% | 103%
Cc1c(O)c(N=Nc2ccc(C(=O)O)c(O)c2)c2ccccc2c1O | 112% | 89.3% | 106% | 84.8% | 101% | 118% | 98.3% | –
CCOc1ccccc1/C=N\N=C(N/N=C/c1ccccc1OCC)N/N=C/c1ccccc1OCC | 16.1% | 31.8% | 13.4% | 12.1% | 3.52% (active) | 23.9% | 10.7% | –
COc1cc(N)c2nccc(C)c2c1OC | 108% | 83.3% | 110% | 94.1% | 113% | 149% | 101% | –
